# Records with an inconclusive call do not appear. The source made the active and inactive calls. Calls come from the whole dose curve; as a rule, active = well fitted curve in the direction sought with a large enough effect; inconclusive = small, poorly fitted or top-dose-only effect, or another doubt; inactive = no such curve, though single readings can be large; an effect the other way counts as inactive or inconclusive.
# Test: BET inhibitor-based combinations targeting novel dependencies in MECOM-rearranged (r) AML: UCSD-AML1 cell line (AID 2202235); note: nearly all actives have a fitted effect of over 40% in size;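 for viability (% of control): plate controls were DMSO vehicle wells for no effect and blank wells for full effect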
# Details: UCSD-AML1 AML cells viability, CellTiter-Glo, 48 h; series mostly up to 46 µM; viability (% of control): at the top concentration
# Outline: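 Luminescent ATP readout (CellTiter-Glo, 15 min at room temperature) after 48 hr drug exposure gave viability. Dose-response curves, normalized to DMSO and empty-well controls, were summarized as area under the curve and its mean-centred Z-score.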
# Potency is the fitted concentration of half-maximal effect.
SMILES,viability (% of control),Potency
CNC(=O)c1c(-c2ccc(F)cc2)oc2cc(N(CCO)S(C)(=O)=O)c(C3CC3)cc12,106% (inactive),–
CN1C(=O)N[C@@H](Cc2c[nH]c3c(Cl)cccc23)C1=O,102% (inactive),–
C[C@@H]1CN(Cc2ccc(F)cc2)[C@@H](C)CN1C(=O)c1cc2c(C(=O)C(=O)N(C)C)cn(C)c2cc1Cl,115% (inactive),–
CN1CCN(c2ccc(OC(F)(F)F)c(Nc3ncc4c(n3)-c3c(c(C(N)=O)nn3CCO)CC4)c2)CC1,–,0.118 µM (active)
Cc1ccc2c(c1)C(=O)[C@]1(O)CCN(c3ccccc3)C1=N2,103% (inactive),–
C=CC(=O)Nc1cccc(Sc2nc(Nc3ccc(N4CCN(C)CC4)cc3)ncc2Cl)c1,–,9.34 µM (active)
CC(C)c1nn(-c2c(Cl)cccc2Cl)c2nc(Cc3ccc(OCCO)cc3)[nH]c(=O)c12,–,0.0417 µM (active)
COc1ccc(-c2c(-c3ccc(O)cc3O)n[nH]c2C)cc1,48.2% (inactive),–
CC(C)[C@H](CO)Nc1nc(Nc2ccc(C(=O)O)c(Cl)c2)c2ncn(C(C)C)c2n1,120% (inactive),–
FC(F)(F)c1ccc(/C=C/c2nc(COc3ccc(CCCCn4ccnn4)cc3)co2)cc1,98.7% (inactive),–
CC(C)n1nc(-c2ccc3oc(N)nc3c2)c2c(N)ncnc21,–,0.0118 µM (active)
CC[C@H](NC(=O)[C@H](CS(=O)(=O)CC1CC1)N[C@@H](c1ccc(F)cc1)C(F)(F)F)C(=O)C(=O)NC1CC1,110% (inactive),–
O=C(Nc1ccc(Oc2ccnc3[nH]ccc23)c(F)c1)c1cccn(-c2ccc(F)cc2)c1=O,106% (inactive),–
CNC(=O)c1nn(C)c2c1C(C)(C)Cc1cnc(Nc3ccc(N4CCN(C)CC4)cc3)nc1-2,–,0.934 µM (active)
NS(=O)(=O)c1cc(Cl)c(Cl)c(S(N)(=O)=O)c1,105% (inactive),–
O=C(Nc1ccc(F)c(C(F)(F)F)c1)Nc1nnc(-c2ccncc2)s1,102% (inactive),–
Cc1c(F)cc(C(=O)NC2CC2)cc1-c1c(F)cn2c(C(C)(C)C)nnc2c1F,108% (inactive),–

SMILES,viability (% of control),Potency
CN(C)C/C=C/C(=O)Nc1ccc(C(=O)Nc2cccc(Nc3ncc(Cl)c(-c4c[nH]c5ccccc45)n3)c2)cc1,–,0.132 µM (active)
CCCCc1ccc(NS(=O)(=O)c2ccc(C)c(C(=O)N3CCN(c4cccc(C)c4C)CC3)c2)cc1,99.5% [at 92.2 µM] (inactive),–
CCOC(=O)c1ccnc(CNCC(=O)N(CC)CCN(C)C)c1,106% (inactive),–
COc1ccc(-c2c(C)nn3c(NCCN4CCOCC4)cc(C)nc23)cc1OC,84.3% (inactive),–
O=C([C@@H](Cc1cccc(C(F)(F)F)c1)NS(=O)(=O)c1cc(F)c2c(c1)CCNC2)N1CCCC1,103% (inactive),–
O=C(O)[C@H](CC(=O)N1C[C@H]2CCCC[C@H]2C1)Cc1ccccc1,113% (inactive),–
c1ccc2c(Oc3nc(Nc4ccc(N5CCOCC5)cc4)c4ncn(C5CCCCC5)c4n3)cccc2c1,101% (inactive),–
CCNC(=O)[C@H]1O[C@@H](n2cnc3c(N)nc(NCCc4ccc(CCC(=O)O)cc4)nc32)[C@H](O)[C@@H]1O,104% (inactive),–
COc1cc(C(=O)N2CCC(N3CCN(C)CC3)CC2)ccc1Nc1ncc2c(n1)N(C)c1ccccc1C(=O)N2C,–,4.68 µM (active)
CCC(C)n1ncn(-c2ccc(N3CCN(c4ccc(OC[C@H]5CO[C@](Cn6cncn6)(c6ccc(Cl)cc6Cl)O5)cc4)CC3)cc2)c1=O (stereo partly drawn),109% [at 15.6 µM] (inactive),–
N[C@@H](Cc1cc(I)c(Oc2cc(I)c(O)c(I)c2)c(I)c1)C(=O)O,112% (inactive),–
O=C(c1ccc(Nc2nccc(-c3cc4ccccc4s3)n2)cc1)N1CCC(N2CCCC2)CC1,–,3.32 µM (active)
Cc1ccccc1C(=O)Nc1ccc(C(=O)N2CCCC(O)c3cc(Cl)ccc32)c(C)c1 (stereo not drawn),106% (inactive),–
CCS(=O)(=O)N1CCC([C@@H](C)n2c(C)c(C(=O)NCc3c(OC)cc(C)[nH]c3=O)c3ccccc32)CC1,123% (inactive),–
CC(C)(C)C(=O)Oc1ccc2c(c1)nc(NC(=O)c1cccc([N+](=O)[O-])c1)n2CCCO,94% (inactive),–
CN[C@@H](C)[C@H]1[C@H](O)C[C@@]2(C)[C@@H]3CC[C@H]4C(C)(C)[C@@H](NC)CC[C@@]45C[C@@]35CC[C@]12C,111% [at 8.46 µM] (inactive),–

# Test: BET inhibitor-based combinations targeting novel dependencies in MECOM-rearranged (r) AML: AML-191 cell line (AID 2202236; note: nearly all actives have a fitted effect of over 35% in size;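 for viability (% of control): plate controls were vehicle wells for no effect and wells without cells for full effect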)
# Details: AML-191 viability, CellTiter-Glo luminescence, 48 h; series mostly up to 46 µM; viability (% of control): at the top concentration
# Outline: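 Luminescent ATP readout (CellTiter-Glo) after 48 hr drug exposure gives viability. Curves span 11 concentrations and are normalized to DMSO and empty wells. Activity is reported as area under the curve and its Z-transform within each cell line.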
SMILES,viability (% of control),Potency
CNC(=O)c1c(-c2ccc(F)cc2)oc2cc(N(CCO)S(C)(=O)=O)c(C3CC3)cc12,98.8% (inactive),–
CC[C@@H]1C(=O)N(C)c2cnc(Nc3ccc(C(=O)NC4CCC(N5CCN(CC6CC6)CC5)CC4)cc3OC)nc2N1C(C)C (stereo partly drawn),–,0.166 µM (active)
CN1CCN(c2ccc(OC(F)(F)F)c(Nc3ncc4c(n3)-c3c(c(C(N)=O)nn3CCO)CC4)c2)CC1,–,0.132 µM (active)
Cc1ccc2c(c1)C(=O)[C@]1(O)CCN(c3ccccc3)C1=N2,–,23.5 µM (active)
NCCOc1cc(C(=O)Nc2cc(OCCN)c3ccccc3n2)nc(C(=O)Nc2cc(OCCN)c3ccccc3n2)c1,89.3% (inactive),–
C=CC(=O)Nc1cccc(Sc2nc(Nc3ccc(N4CCN(C)CC4)cc3)ncc2Cl)c1,–,10.5 µM (active)
COc1ccc(-c2c(-c3ccc(O)cc3O)n[nH]c2C)cc1,69.6% (inactive),–
CC(C)[C@H](CO)Nc1nc(Nc2ccc(C(=O)O)c(Cl)c2)c2ncn(C(C)C)c2n1,88.6% (inactive),–
CC[C@H](NC(=O)[C@H](CS(=O)(=O)CC1CC1)N[C@@H](c1ccc(F)cc1)C(F)(F)F)C(=O)C(=O)NC1CC1,114% (inactive),–
O=C(Nc1ccc(Oc2ccnc3[nH]ccc23)c(F)c1)c1cccn(-c2ccc(F)cc2)c1=O,–,2.35 µM (active)
NS(=O)(=O)c1cc(Cl)c(Cl)c(S(N)(=O)=O)c1,103% (inactive),–
COc1cccc2c1c(O)c(C(=O)N(C)c1ccc(C(F)(F)F)cc1)c(=O)n2C,90.9% (inactive),–
O=C(Nc1ccc(F)c(C(F)(F)F)c1)Nc1nnc(-c2ccncc2)s1,74.8% (inactive),–
Cc1c(F)cc(C(=O)NC2CC2)cc1-c1c(F)cn2c(C(C)(C)C)nnc2c1F,101% (inactive),–
CN(C)C/C=C/C(=O)Nc1ccc(C(=O)Nc2cccc(Nc3ncc(Cl)c(-c4c[nH]c5ccccc45)n3)c2)cc1,–,0.235 µM (active)
CCCCc1ccc(NS(=O)(=O)c2ccc(C)c(C(=O)N3CCN(c4cccc(C)c4C)CC3)c2)cc1,93.4% [at 92.2 µM] (inactive),–
CCOC(=O)c1ccnc(CNCC(=O)N(CC)CCN(C)C)c1,97.1% (inactive),–
CCS(=O)(=O)N1CCN(c2ccc(Nc3ncc(C(N)=O)c(NC4CC4)n3)cc2)CC1,–,4.68 µM (active)
O=C([C@@H](Cc1cccc(C(F)(F)F)c1)NS(=O)(=O)c1cc(F)c2c(c1)CCNC2)N1CCCC1,103% (inactive),–
c1ccc2c(Oc3nc(Nc4ccc(N5CCOCC5)cc4)c4ncn(C5CCCCC5)c4n3)cccc2c1,95.7% (inactive),–
CCNC(=O)[C@H]1O[C@@H](n2cnc3c(N)nc(NCCc4ccc(CCC(=O)O)cc4)nc32)[C@H](O)[C@@H]1O,103% (inactive),–
Cc1ccc(S(=O)(=O)Cc2nc(-c3ccc(C(=O)NCc4cccnc4)cc3)oc2C)cc1,–,0.0235 µM (active)
COc1cc(C(=O)N2CCC(N3CCN(C)CC3)CC2)ccc1Nc1ncc2c(n1)N(C)c1ccccc1C(=O)N2C,–,9.34 µM (active)
CCC(C)n1ncn(-c2ccc(N3CCN(c4ccc(OC[C@H]5CO[C@](Cn6cncn6)(c6ccc(Cl)cc6Cl)O5)cc4)CC3)cc2)c1=O (stereo partly drawn),–,7.23 µM (active)
C[C@@H](NCCCc1cccc(C(F)(F)F)c1)c1cccc2ccccc12,–,23.5 µM (active)
N[C@@H](Cc1cc(I)c(Oc2cc(I)c(O)c(I)c2)c(I)c1)C(=O)O,109% (inactive),–
O=C(c1ccc(Nc2nccc(-c3cc4ccccc4s3)n2)cc1)N1CCC(N2CCCC2)CC1,–,7.42 µM (active)
Cc1ccccc1C(=O)Nc1ccc(C(=O)N2CCCC(O)c3cc(Cl)ccc32)c(C)c1 (stereo not drawn),99.9% (inactive),–
CCS(=O)(=O)N1CCC([C@@H](C)n2c(C)c(C(=O)NCc3c(OC)cc(C)[nH]c3=O)c3ccccc32)CC1,96.3% (inactive),–
CN[C@@H](C)[C@H]1[C@H](O)C[C@@]2(C)[C@@H]3CC[C@H]4C(C)(C)[C@@H](NC)CC[C@@]45C[C@@]35CC[C@]12C,95.8% [at 8.46 µM] (inactive),–
